± gives the standard deviation.
T1: HaloTag-ATRX ADD domain (163-292)
T1 chain: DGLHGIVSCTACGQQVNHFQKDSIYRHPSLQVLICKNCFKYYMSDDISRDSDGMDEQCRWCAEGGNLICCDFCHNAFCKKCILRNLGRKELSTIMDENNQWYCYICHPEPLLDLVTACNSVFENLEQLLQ


Biological target: T1, HaloTag-ATRX ADD domain (163-292)
Assay: peptide microarray binding signal (635 nm), min-max normalized on array (fraction of array maximum); higher = stronger binding
Conditions: peptide region: Unmod H1 variant; binder concentration: 50 nM
Procedure, shortened: (§1)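 Triplicate spots of histone 13-mer peptide–cellulose conjugates with a Cy3 tracer were printed on nitrocellulose and probed for 1 h at 4°C with biotin-labelled HaloTag reader fusions (10 nM to 1 μM) plus streptavidin-Alexa Fluor 647 or rabbit histone antibodies (1:10,000 to 1:2,000) plus anti-rabbit Alexa 647. An Axon GenePix 4000B read the 635 nm channel. Binding signal is the spot-triplicate mean intensity after min-max scaling within each library.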

Binder | peptide microarray binding signal
KPKATPVKKAKKK [Unmod H1 variant K P K A T P V K K A K K K] | 0.0137 ± 0.0012
RLVTTGVLKQTKG [Unmod H1 variant R L V T T G V L K Q T K G] | 0.0191 ± 0.00044
KKSTDHPKYSDMI [Unmod H1 variant K K S T D H P K Y S D M I] | 0.01 ± 7.3e-05
AKPKRAKASKKST [Unmod H1 variant A K P K R A K A S K K S T] | 0.0106 ± 0.0005
SFRLAKSDEPKKS [Unmod H1 variant S F R L A K S D E P K K S] | 0.0196 ± 0.0052

Same assay, conditions: peptide region: Unmod H1 variant; binder concentration: 500 nM

Binder | peptide microarray binding signal
KPKATPVKKAKKK [Unmod H1 variant K P K A T P V K K A K K K] | 0.0124 ± 0.00028
RLVTTGVLKQTKG [Unmod H1 variant R L V T T G V L K Q T K G] | 0.035 ± 0.0031
KKSTDHPKYSDMI [Unmod H1 variant K K S T D H P K Y S D M I] | 0.00895 ± 0.0005
AKPKRAKASKKST [Unmod H1 variant A K P K R A K A S K K S T] | 0.018 ± 0.00086
SFRLAKSDEPKKS [Unmod H1 variant S F R L A K S D E P K K S] | 0.0223 ± 0.001

Each binder was assayed against HaloTag-ING2 PHD (mouse Ing2 200-280) in the same assay as above. Conditions: peptide region: Unmod H1 variant; binder concentration: 10 nM.
Procedure, shortened: as §1

Binder | peptide microarray binding signal
KPKATPVKKAKKK [Unmod H1 variant K P K A T P V K K A K K K] | 0.00209 ± 5.3e-05
RLVTTGVLKQTKG [Unmod H1 variant R L V T T G V L K Q T K G] | 0.0205 ± 0.0038
KKSTDHPKYSDMI [Unmod H1 variant K K S T D H P K Y S D M I] | 0.00269 ± 3e-05
AKPKRAKASKKST [Unmod H1 variant A K P K R A K A S K K S T] | 0.00334 ± 4.8e-05
SFRLAKSDEPKKS [Unmod H1 variant S F R L A K S D E P K K S] | 0.00448 ± 0.00019

Same assay, conditions: peptide region: Unmod H1 variant; binder concentration: 100 nM

Binder | peptide microarray binding signal
KPKATPVKKAKKK [Unmod H1 variant K P K A T P V K K A K K K] | 0.00319 ± 0.00028
RLVTTGVLKQTKG [Unmod H1 variant R L V T T G V L K Q T K G] | 0.0395 ± 0.0068
KKSTDHPKYSDMI [Unmod H1 variant K K S T D H P K Y S D M I] | 0.00418 ± 0.00013
AKPKRAKASKKST [Unmod H1 variant A K P K R A K A S K K S T] | 0.00638 ± 0.0014
SFRLAKSDEPKKS [Unmod H1 variant S F R L A K S D E P K K S] | 0.0192 ± 0.0084

What follows are binders tested against anti-H3K4me3 antibody ab8580 in the same assay as above. Conditions: peptide region: Unmod H1 variant; binder concentration: 1:2,000 dilution.
Procedure, shortened: as §1

Binder | peptide microarray binding signal
KPKATPVKKAKKK [Unmod H1 variant K P K A T P V K K A K K K] | 0.000547 ± 2.7e-05
RLVTTGVLKQTKG [Unmod H1 variant R L V T T G V L K Q T K G] | 0.00321 ± 0.00047
KKSTDHPKYSDMI [Unmod H1 variant K K S T D H P K Y S D M I] | 0.000717 ± 7.3e-05
AKPKRAKASKKST [Unmod H1 variant A K P K R A K A S K K S T] | 0.000378 ± 1.4e-05
SFRLAKSDEPKKS [Unmod H1 variant S F R L A K S D E P K K S] | 0.001 ± 0.00013

Same assay, conditions: peptide region: Unmod H1 variant; binder concentration: 1:10,000 dilution

Binder | peptide microarray binding signal
KPKATPVKKAKKK [Unmod H1 variant K P K A T P V K K A K K K] | 0.00126 ± 2.2e-05
RLVTTGVLKQTKG [Unmod H1 variant R L V T T G V L K Q T K G] | 0.00348 ± 4.9e-05
KKSTDHPKYSDMI [Unmod H1 variant K K S T D H P K Y S D M I] | 0.000856 ± 1.8e-05
AKPKRAKASKKST [Unmod H1 variant A K P K R A K A S K K S T] | 0.000913 ± 2.8e-05
SFRLAKSDEPKKS [Unmod H1 variant S F R L A K S D E P K K S] | 0.00154 ± 9.8e-05

Each binder was assayed against anti-H3K9me3 antibody ab8898 in the same assay as above. Conditions: peptide region: Unmod H1 variant; binder concentration: 1:2,000 dilution.
Procedure, shortened: as §1

Binder | peptide microarray binding signal
KPKATPVKKAKKK [Unmod H1 variant K P K A T P V K K A K K K] | 0.0008 ± 0.00013
RLVTTGVLKQTKG [Unmod H1 variant R L V T T G V L K Q T K G] | 0.00151 ± 8.2e-05
KKSTDHPKYSDMI [Unmod H1 variant K K S T D H P K Y S D M I] | 0.000196 ± 2.1e-06
AKPKRAKASKKST [Unmod H1 variant A K P K R A K A S K K S T] | 0.000347 ± 7e-06
SFRLAKSDEPKKS [Unmod H1 variant S F R L A K S D E P K K S] | 0.000785 ± 0.00015

Same assay, conditions: peptide region: Unmod H1 variant; binder concentration: 1:10,000 dilution

Binder | peptide microarray binding signal
KPKATPVKKAKKK [Unmod H1 variant K P K A T P V K K A K K K] | 0.000634 ± 1.2e-05
RLVTTGVLKQTKG [Unmod H1 variant R L V T T G V L K Q T K G] | 0.001903 ± 1.8e-05
KKSTDHPKYSDMI [Unmod H1 variant K K S T D H P K Y S D M I] | 0.00075 ± 7.9e-06
AKPKRAKASKKST [Unmod H1 variant A K P K R A K A S K K S T] | 0.000634
SFRLAKSDEPKKS [Unmod H1 variant S F R L A K S D E P K K S] | 0.000923 ± 9.6e-06

Source: the supplement of paper PMC4022240
